Structures can show the parent of a compound that is named as a salt.
Key:
Conditions in all cases: 20 µM
[1] = tested on: Salmonella enterica typhimurium; test: growth AUC normalised to DMSO control (fraction of control); higher = less growth inhibition, active = hit call of the paper
Procedure, shortened: (§1)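 Pathogens passaged twice anaerobically were inoculated at a starting OD578 of 0.01 into pre-reduced mGAM plates with drug at 20 μM and 1% DMSO, sealed with breathable membranes. Haemophilus parainfluenzae medium was supplemented with hemin and NAD. OD578 was read hourly for 24 h, with three biological replicates. Growth-curve AUC was computed by the trapezoidal rule up to the exponential-to-stationary transition and normalised to DMSO controls on the same plate.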

Shigella flexneri = test: as above
Procedure, shortened: as §1

Vibrio cholerae = test: as above
Procedure, shortened: as §1

[2] = tested on: Yersinia pseudotuberculosis; test: as above
Procedure, shortened: as §1

P. vulgatus RND KO = test: growth AUC normalised to DMSO control (median) (fraction of control); higher = less growth inhibition, active = hit call of the paper
Procedure, shortened: (§2)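 After two overnight anaerobic passages, strains were inoculated at OD578 0.01 into mGAM in 96-well plates containing approved-drug library compounds at 20 μM and 1% DMSO. Growth was followed by reading OD578 hourly for 24 h within an anaerobic incubator. Area under the curve, taken by the trapezoidal rule up to the start of stationary phase, was normalised to same-plate vehicle wells, and the median of three biological replicates is listed.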

P. vulgatus WT = test: as above
Procedure, shortened: as §2

[3] = tested on: S. enterica typhimurium WT; test: as above
Procedure, shortened: as §2

[4] = tested on: S. enterica typhimurium tolC KO; test: as above
Procedure, shortened: as §2

Measured: growth AUC normalised to DMSO control
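Throughout, for growth AUC normalised to DMSO control (median): active when median AUC fell below 0.1.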

CO[C@H]1/C=C/O[C@@]2(C)Oc3c(C)c(O)c4c(O)c(c5c(nc6cc(C)ccn65)c4c3C2=O)NC(=O)/C(C)=C\C=C\[C@H](C)[C@H](O)[C@@H](C)[C@@H](O)[C@@H](C)[C@H](OC(C)=O)[C@@H]1C [Rifaximin]
inactive: Vibrio cholerae 1.1 | [3] 0.217
active: [1] 0.477 | Shigella flexneri 0.56 | [2] 0.0303 | P. vulgatus RND KO 0.0137 | P. vulgatus WT 0.00787 | [4] 0.0409

CCCOc1ccc(C(=O)OCCN(CC)CC)cc1N [Proparacaine hydrochloride]
inactive: [1] 1 | Shigella flexneri 1.02 | Vibrio cholerae 1.08 | [2] 1 | P. vulgatus RND KO 1.03 | P. vulgatus WT 1.05 | [3] 1.01 | [4] 1.01

CNC1(C)C2CCC(C2)C1(C)C (centres undefined) [Mecamylamine hydrochloride]
inactive: [1] 1.02 | Shigella flexneri 1 | Vibrio cholerae 0.976 | [2] 1.02 | P. vulgatus RND KO 1.09 | P. vulgatus WT 1.09 | [3] 1.02 | [4] 1.02

CN(C)CCN1C(=O)c2ccccc2N(C)c2ccccc21 [Dibenzepine hydrochloride]
inactive: [1] 0.986 | Shigella flexneri 0.972 | Vibrio cholerae 0.984 | [2] 0.977 | P. vulgatus RND KO 0.994 | P. vulgatus WT 0.979 | [3] 0.988 | [4] 0.992

CC(C)(C)NCC(O)c1cc(O)cc(O)c1 (centres undefined) [Terbutaline hemisulfate]
inactive: [1] 1.02 | Shigella flexneri 1.03 | Vibrio cholerae 1.07 | [2] 1 | P. vulgatus RND KO 1.06 | P. vulgatus WT 1.06 | [3] 1.01 | [4] 1.01

NC(=O)c1ncn([C@@H]2O[C@H](CO)[C@@H](O)[C@H]2O)n1 [Ribavirin]
inactive: [1] 0.995 | Shigella flexneri 0.949 | Vibrio cholerae 0.983 | [2] 0.952 | P. vulgatus RND KO 0.987 | P. vulgatus WT 1 | [3] 0.98 | [4] 0.988

C=CCOc1ccccc1OCC(O)CNC(C)C (centres undefined) [Oxprenolol hydrochloride]
inactive: [1] 0.993 | Shigella flexneri 1.02 | Vibrio cholerae 1.03 | [2] 1 | P. vulgatus RND KO 0.998 | P. vulgatus WT 1 | [3] 0.997 | [4] 0.994

C=CC[N@@+]12CC[C@@]34c5ccccc5N5/C=C6/[C@H]7C[C@H]8[C@@]9(CC[N@@+]8(CC=C)C/C7=C/CO)c7ccccc7N(/C=C(/[C@@H](C[C@@H]31)/C(=C\CO)C2)[C@H]54)[C@@H]69 [Alcuronium chloride]
inactive: [1] 0.94 | Shigella flexneri 1 | Vibrio cholerae 1.09 | [2] 1.03 | P. vulgatus RND KO 1.05 | P. vulgatus WT 1.06 | [3] 1.01 | [4] 1

NS(=O)(=O)c1cc(C(=O)O)cc(N2CCCC2)c1Oc1ccccc1 [Piretanide]
inactive: [1] 1.03 | Shigella flexneri 1.07 | Vibrio cholerae 1.08 | [2] 1.01 | P. vulgatus RND KO 1.06 | P. vulgatus WT 1.07 | [3] 1 | [4] 0.997

CCCCc1cc2ccccc2c(OCCN(C)C)n1 [Dimethisoquin hydrochloride]
active: Vibrio cholerae 0.866
inactive: [1] 1 | Shigella flexneri 1.03 | [2] 1.02 | P. vulgatus RND KO 1 | P. vulgatus WT 1.02 | [3] 0.997 | [4] 0.918

O=C(CCCN1CCC(O)(c2ccc(Cl)cc2)CC1)c1ccc(F)cc1 [Haloperidol]
inactive: [1] 0.976 | Shigella flexneri 0.966 | Vibrio cholerae 0.97 | [2] 0.966 | P. vulgatus RND KO 0.965 | P. vulgatus WT 0.963 | [3] 0.998 | [4] 0.962

CN(C)CCCN1c2ccccc2CCc2ccc(Cl)cc21 [Clomipramine hydrochloride]
inactive: [1] 0.992 | Shigella flexneri 1 | Vibrio cholerae 0.874 | [2] 1.01 | P. vulgatus RND KO 0.976 | P. vulgatus WT 0.957 | [3] 1.01 | [4] 0.962

COc1ccc2cc([C@@H](C)C(=O)O)ccc2c1 [(R) Naproxen sodium salt]
inactive: [1] 1.02 | Shigella flexneri 1.08 | Vibrio cholerae 1.06 | [2] 1.03 | P. vulgatus RND KO 1.06 | P. vulgatus WT 1.07 | [3] 1 | [4] 1.02

COc1cc([S+](C)[O-])ccc1-c1nc2cccnc2[nH]1 (centres undefined) [Sulmazole]
inactive: [1] 1.02 | Shigella flexneri 1.03 | Vibrio cholerae 1.04 | [2] 1.02 | P. vulgatus RND KO 1.07 | P. vulgatus WT 1.08 | [3] 0.999 | [4] 0.987

CCCCCN(CCCCC)C(=O)C(CCC(=O)O)NC(=O)c1ccc(Cl)c(Cl)c1 (centres undefined) [Lorglumide sodium salt]
inactive: [1] 1 | Shigella flexneri 0.965 | Vibrio cholerae 0.986 | [2] 1.01 | P. vulgatus RND KO 0.947 | P. vulgatus WT 0.959 | [3] 1 | [4] 0.991

Cc1cccc(C)c1NC(=O)CN1CCN(CCCC(c2ccc(F)cc2)c2ccc(F)cc2)CC1 [Lidoflazine]
inactive: [1] 1.01 | Shigella flexneri 1.02 | Vibrio cholerae 1.01 | [2] 1.02 | P. vulgatus RND KO 1.04 | P. vulgatus WT 1.04 | [3] 1.01 | [4] 0.938

CN1CCc2cccc3c2[C@H]1Cc1ccc(O)c(O)c1-3 [R(-) Apomorphine hydrochloride hemihydrate]
inactive: [1] 0.999 | Shigella flexneri 1 | Vibrio cholerae 1.01 | [2] 1.02 | P. vulgatus RND KO 1.02 | P. vulgatus WT 1.05 | [3] 1.01 | [4] 0.983

CC[C@@H]1C(=O)OC[C@@H]1Cc1cncn1C [Pilocarpine nitrate]
inactive: [1] 0.995 | Shigella flexneri 1 | Vibrio cholerae 0.998 | [2] 1.04 | P. vulgatus RND KO 0.982 | P. vulgatus WT 0.998 | [3] 1 | [4] 1

CC(C)(C)NCC(O)COc1cccc2c1CCC(=O)N2 (centres undefined) [Carteolol hydrochloride]
inactive: [1] 1 | Shigella flexneri 0.985 | Vibrio cholerae 0.993 | [2] 1 | P. vulgatus RND KO 0.945 | P. vulgatus WT 0.968 | [3] 0.998 | [4] 0.991

CCCNCC(O)COc1ccccc1C(=O)CCc1ccccc1 (centres undefined) [Propafenone hydrochloride]
inactive: [1] 1 | Shigella flexneri 0.994 | Vibrio cholerae 0.979 | [2] 0.99 | P. vulgatus RND KO 1.03 | P. vulgatus WT 1.05 | [3] 0.988 | [4] 0.948

Nc1ccc(C(=O)NCC(=O)O)cc1 [Aminohippuric acid]
inactive: [1] 1.03 | Shigella flexneri 0.989 | Vibrio cholerae 0.998 | [2] 0.997 | P. vulgatus RND KO 0.992 | P. vulgatus WT 1.01 | [3] 1.01 | [4] 0.999

CC1(C)O[C@@H]2C[C@H]3[C@@H]4CCC5=CC(=O)CC[C@]5(C)[C@@]4(F)[C@@H](O)C[C@]3(C)[C@]2(C(=O)CCl)O1 [Halcinonide]
inactive: [1] 1 | Shigella flexneri 1.03 | Vibrio cholerae 0.99 | [2] 1 | P. vulgatus RND KO 0.993 | P. vulgatus WT 1 | [3] 1.02 | [4] 0.967

CO[C@@]1(NC(=O)Cc2cccs2)C(=O)N2C(C(=O)O)=C(COC(N)=O)CS[C@@H]21 [Cefoxitin sodium salt]
active: [1] 0.00626 | Shigella flexneri 0.0351 | Vibrio cholerae 0.307 | [2] 0.0451 | P. vulgatus RND KO 0.018 | P. vulgatus WT 0.0178 | [3] 0.00954 | [4] 0.0113

C[C@@H]1C[C@H]2[C@@H]3CCC4=CC(=O)C=C[C@]4(C)[C@@]3(Cl)[C@@H](O)C[C@]2(C)[C@@]1(OC(=O)c1ccco1)C(=O)CCl [Mometasone furoate]
inactive: [1] 1.02 | Shigella flexneri 1.07 | Vibrio cholerae 1.01 | [2] 1.03 | P. vulgatus RND KO 1.04 | P. vulgatus WT 1.06 | [3] 1.01 | [4] 0.991

CC[C@H](C)C(=O)O[C@H]1C[C@H](O)C=C2C=C[C@H](C)[C@H](CC[C@@H](O)C[C@@H](O)CC(=O)O)[C@H]21 [Pravastatin]
inactive: [1] 1.04 | Shigella flexneri 1.08 | Vibrio cholerae 1.09 | [2] 1.02 | P. vulgatus RND KO 1.05 | P. vulgatus WT 1.06 | [3] 1.02 | [4] 1.01

N[C@@H]1CONC1=O [D-cycloserine]
inactive: [1] 1.03 | Shigella flexneri 1.01 | Vibrio cholerae 1.02 | [2] 1.01 | P. vulgatus RND KO 0.972 | P. vulgatus WT 0.962 | [3] 0.994 | [4] 1

CCOC(=O)[C@H](CCc1ccccc1)N[C@@H](C)C(=O)N1[C@H](C(=O)O)C[C@@H]2CCC[C@@H]21 [Ramipril]
inactive: [1] 1.02 | Shigella flexneri 1.06 | Vibrio cholerae 1.07 | [2] 1.01 | P. vulgatus RND KO 0.985 | P. vulgatus WT 0.99 | [3] 1.01 | [4] 1

CNCCC(Oc1ccc(C(F)(F)F)cc1)c1ccccc1 (centres undefined) [Fluoxetine hydrochloride]
inactive: [1] 0.996 | Shigella flexneri 1 | Vibrio cholerae 0.975 | [2] 0.991 | P. vulgatus RND KO 0.991 | P. vulgatus WT 0.997 | [3] 1.01 | [4] 0.934

O=C(O)Cc1ccc(-c2ccccc2)cc1 [Felbinac]
inactive: [1] 1.03 | Shigella flexneri 0.977 | Vibrio cholerae 0.996 | [2] 0.994 | P. vulgatus RND KO 1 | P. vulgatus WT 1.01 | [3] 1.01 | [4] 0.988

NCCc1ccc(O)c(O)c1 [Dopamine hydrochloride]
inactive: [1] 1.02 | Shigella flexneri 1.05 | Vibrio cholerae 0.989 | [2] 1.01 | P. vulgatus RND KO 1.03 | P. vulgatus WT 1.02 | [3] 1 | [4] 0.99

CN1CCC(=C2c3ccccc3CC(=O)c3sccc32)CC1 [Ketotifen fumarate]
inactive: [1] 1.01 | Shigella flexneri 0.999 | Vibrio cholerae 0.985 | [2] 1.01 | P. vulgatus RND KO 0.979 | P. vulgatus WT 0.997 | [3] 1.01 | [4] 0.999

CC1CC(OC(=O)c2ccccc2O)CC(C)(C)C1 (centres undefined) [Homosalate]
inactive: [1] 1 | Shigella flexneri 0.996 | Vibrio cholerae 1.02 | [2] 1.01 | P. vulgatus RND KO 0.995 | P. vulgatus WT 1.03 | [3] 1.01 | [4] 0.998

CC[C@H]1OC(=O)[C@H](C)[C@@H](O[C@H]2C[C@@](C)(OC)[C@@H](O)[C@H](C)O2)[C@H](C)[C@@H](O[C@@H]2O[C@H](C)C[C@H](N(C)C)[C@H]2O)[C@](C)(O)C[C@@H](C)[C@@H]2N[C@@H](COCCOC)O[C@H]([C@H]2C)[C@]1(C)O [Dirithromycin]
active: [1] 0.879 | Vibrio cholerae 0.154 | P. vulgatus RND KO 0.0107 | P. vulgatus WT 0.0116 | [4] 0.00235
inactive: Shigella flexneri 0.915 | [2] 1 | [3] 0.862

— the supplement of paper PMC12350171
